Bioassay records as filed in PubChem BioAssay.
BaF3 parental = counter-screen for JAK2V617F inhibitors: parental Ba/F3 viability inhibitors | CellTiter-Glo ATP luminescence | inhibition, % at 5.6 µM | hit rate 1.1% among 220,000 | AID 1486;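 active = inhibition above a per-campaign cutoff, the mean inhibition of all tested compounds plus 3 SD, cut at about 27% in these data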;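 also: 0% = DMSO wells and 100% = JAK Inhibitor I control wells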
APP transl inh = APP translation inhibition; SH-SY5Y APP 5'UTR-luciferase reporter, luminescence; inhibition, % at 2 µM; hit rate 0.82% among 190,000;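 active = inhibition above a set limit, derived from the sample mean plus 3 SD, cut at about 45% in these data; inconclusive = one replicate passes the limit while the other fails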
IEC-6 tox = kills IEC-6 intestinal cells in KLF5 counter-screen. IEC-6 cytotoxicity, luminescence viability. inhibition, % at 5 µM. hit rate 0.78% among 290,000; in the data active = inhibition above about 22%;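 also: 0% = plate median of test compound wells and 100% = cytotoxic reference compound wells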
KLF5 inh = suppresses KLF5 promoter-driven expression. DLD-1 KLF5 promoter-luciferase reporter, luminescence. inhibition, % at 5 µM. hit rate 0.23% among 290,000. AID 1700;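 active = inhibition above a per-plate limit of that plate's mean compound inhibition plus 3 SD, cut at about 60% in these data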;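 also: 0% = DMSO wells and 100% = LY294002 at 200 µM; higher means less KLF5 promoter-driven luciferase light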
aSyn 5UTR inh = MLPCN primary screen, SNCA 5' untranslated region | alpha-synuclein 5'UTR reporter, inhibitor activity | inhibition, % (tested at 7.5 µM) | hit rate 0.82% among 300,000 | AID 1813; in the data active = inhibition above about 60%; inconclusive = no clear call, values can overlap the other calls;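 also: H4 neuroglioblastoma cells stably carrying SNCA 5'UTR luciferase fusion; 0% = DMSO wells and 100% = positive control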
Ba/F3 V617F tox = reduce viability of Ba/F3 cells dependent on JAK2V617F; hit rate 1.1% among 220,000; inhibition, % at 5.6 µM; Ba/F3 EpoR-JAK2V617F viability, ATP luminescence;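 active = inhibition above the campaign mean plus 3 SD over all tested compounds, cut at about 24% in these data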;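 also: cytokine-independent growth of Ba/F3 cells driven by EpoR plus mutant JAK2; 0% = DMSO-treated cells and 100% = JAK inhibitor I control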
* marks the source's active call; other numbers are inactive results; ? = inconclusive; nt = not tested or not shown. A selection: hits, their analogues and other compounds. The true share with any hit is near 2.2%.

SMILES	BaF3 parental	APP transl inh	IEC-6 tox	KLF5 inh	aSyn 5UTR inh	Ba/F3 V617F tox
Cc1cccc(C(=O)NC2CCN(CC(=O)NCc3ccccc3F)CC2)c1	nt	nt	-3	7	4	nt
COc1ccc(-c2cc(C(=O)NN)[nH]n2)cc1OC	-2	73*	1	-37	9	-2
Cc1nc(C(=O)NNC(=O)c2c(-c3c(Cl)cccc3Cl)noc2C)cs1	-2	nt	17	6	63*	-3
COc1cc(/C=C/c2nc3ccccc3s2)cc(OC)c1O	-4	-129	2	-37	-69	-2
CCc1ccc(NS(=O)(=O)c2c(C(=O)N3CCCCCC3)c(C)n(C)c2C)cc1	nt	nt	0	-2	-1	nt
Cc1ccc2c(c1)S/C(=C/c1ccc[n+](C)c1)N2CCO	71*	-6	0	5	-7	88*
O=C(N/N=C/c1ccccn1)c1cccc(S(=O)(=O)N2CCCC2)c1	-7	nt	-1	-7	-4	-2
O=C(Cc1csc(Nc2nc(=S)[nH]c3ccccc23)n1)NCCCN1CCN(c2ccccc2F)CC1	9	14	0	10	92*	0
OCCN1CCN(Cc2cc(Cl)c3cccnc3c2O)CC1	0	0	-3	-15	20	-5
CCC(O)CNc1nc(SC)nc2sc3c(c12)CCN(C)C3 (centres undefined)	57*	-2	-5	-40	15	-2
NC(=O)C1CCN(C(=O)C2CCC(=O)N(CC3CCCCC3)C2)CC1 (centres undefined)	nt	nt	4	-25	6	nt
Cc1c(NC(=O)COC(=O)C(c2ccc(Cl)cc2)C(C)C)c(=O)n(-c2ccccc2)n1C (centres undefined)	97*	nt	-5	-9	6	-2
Cc1ccc(C)c(NS(=O)(=O)c2cc3c4c(c2)CC(=O)N4CCC3)c1	nt	nt	0	-14	1	nt
CC(=O)Nc1cc2nn(-c3ccccc3)nc2cc1Cl	7	-53	7	-154	-123	4
Cc1cc(C)c2nc(Cl)c(C3NC(=O)c4ccccc4N3)cc2c1 (centres undefined)	5	-11	0	-25	20	-1
COc1ccc(/C=N\n2nnc3ccccc32)cc1	1	-191	-5	-111	73*	0
O=C(Nc1cccnc1)c1ccc(-c2ccccc2)cc1	3	-110	9	2	-163	1
O=C(CN1C(=O)NC2(CCCC2)C1=O)Nc1ccc(Cl)cc1F	nt	nt	-2	-13	6	nt
NNC(=O)c1[nH]c2ccc(Cl)cc2c1-c1ccccc1	0	nt	2	-16	77*	-3
Cc1c(Cl)cccc1NC(=O)Nc1cc(C(C)(C)C)on1	nt	nt	9	0	8	nt
CS(=O)(=O)NCCNC(=O)c1cc(OCC(F)(F)F)ccc1OCC(F)(F)F	4	78*	2	-16	-2	2
C[n+]1ccc(/C=C/c2ccc(Br)cc2)cc1	83*	-8	-2	-18	-40	79*
COc1ccc(-c2noc3c2-c2nc(-c4cccc(C)c4)sc2CC3)cc1	nt	nt	2	-8	13	nt
CCOc1ccc(-c2cc(CCCC(=O)NCCc3ccc(OC)c(OC)c3OC)no2)cc1	6	12	1	-34	?	-6
CCN(CC)c1ccc(/C=N/NC(=O)c2c(Cl)cnn2C)c(O)c1	0	60*	8	35	90*	-1
SMILES	BaF3 parental	APP transl inh	IEC-6 tox	KLF5 inh	aSyn 5UTR inh	Ba/F3 V617F tox
Cc1nc(-c2ccccc2)sc1C(=O)NN	8	73*	-9	-13	-102	1
CSc1nnc(-c2sc3cc(Cl)ccc3c2Cl)n1C	0	8	3	0	-23	-3
COc1ccc(C(C(=O)NCCC(C)C)N(CCO)C(=O)c2snc(C(N)=O)c2N)cc1 (centres undefined)	nt	nt	9	8	-20	nt
c1ccc2[nH]c(-c3ccc4c(c3)OCO4)nc2c1	nt	nt	nt	nt	79*	nt
CCOC(=O)c1cnc2ccc(OCC)cc2c1NCc1cccnc1	0	-9	6	-27	-43	16
O=C(CCc1ccccc1)NNc1cc(N2CCCCC2)nc(N2CCCCC2)n1	2	19	-1	20	82*	-1
COc1cc(OC)c(N(C)C(=O)c2cc3c(s2)-c2ccccc2S(=O)(=O)C3)cc1Cl	nt	nt	nt	nt	3	nt
COc1ccc(-n2nc(C(=O)N3CCC(N4CCCCC4)CC3)c3c4ccccc4n(C)c3c2=O)cc1	nt	nt	2	-38	2	nt
Cc1ccc(-c2[nH]c3cc(C(N)=O)ccc3c(=O)c2O)cc1	nt	nt	nt	nt	-21	nt
CCOc1ccc2c(c1)C(C)=CC(C)(C)N2C(=O)Nc1ccccc1F	4	-7	2	-5	-7	-3
CCCOc1ccc(/C=C/C(=O)Nc2ccc([N+](=O)[O-])cc2)cc1	10	-9	4	4	68*	0
COc1cccc(C2/C(=C(\O)c3ccc4c(c3)OCCO4)C(=O)C(=O)N2Cc2cccnc2)c1 (centres undefined)	nt	nt	2	-49	-14	nt
Cc1cccc(C)c1NC1=NC2(CCCCC2)N=C(N)N1	76*	1	-2	-17	-17	-5
CC1CCC(C(C)C)C(OC(=O)C[n+]2cc(-c3ccc(Cl)cc3)n3c2CCCCC3)C1 (centres undefined)	73*	-19	5	21	-12	101*
COc1ccccc1NCCC(=O)O	-3	nt	-12	-42	4	0
COc1ccccc1NC(=O)c1cc(S(=O)(=O)N2CCCC2)cn1C	nt	nt	2	-2	2	nt
Cc1csc(NC(=O)CN2C(=O)COc3ccc(Cl)cc32)n1	nt	nt	nt	nt	-10	nt
O=C(CN1C(=O)c2ccccc2S1(=O)=O)c1ccc(F)cc1	1	nt	-2	-15	92*	0
O=[N+]([O-])c1ccccc1/C=N/Nc1nccnc1Cl	12	-67	4	-22	-184	5
CCOC(=O)/C(=C\c1cccnc1)C(=O)c1cc(C(C)=O)c(Nc2ccccc2)s1	0	45	1	-13	83*	1
CN(Cc1ccccc1)C(=O)CCC1CCN(S(C)(=O)=O)CC1	nt	nt	-4	-12	-8	nt
COc1ccc(/C=N/Nc2cc(C)nc(-n3nc(C)cc3C)n2)cc1	5	-5	6	4	6	1
Cc1cc(C(=O)Nc2cccc(C(=O)O)c2)c(C)o1	3	-12	4	-17	-92	-2
O=C(Nc1ccc(-c2nc3cccnc3s2)cc1)C1CCCO1 (centres undefined)	7	-76	6	23	87*	6
COc1cc(/C=N/NC(=S)Nc2cccc(C(=O)O)c2)ccc1O	6	12	7	29	70*	5
CCC(Oc1ccccc1OC)C(=O)Nc1ccc2c(c1)OCO2 (centres undefined)	nt	nt	5	-14	7	nt
c1ccc(-c2nnc(CSc3ccc4c(c3)OCCO4)o2)cc1	0	6	2	-2	7	0
